# Measurements reported in PubChem BioAssay AID1259423 (Fisher Drug Discovery Resource Center, 2018).
# Screen size: about 270,000 compounds; about 410 (0.15%) were called active. Rule as the data show it: active = activation above about 40%; inactive = the rest, inconclusive results apart. The full list was thinned out, with actives kept by preference.
# Tested on: Aedes aegypti neuropeptide Y-like receptor 7 (NPYLR7)
# Assay: agonists of mosquito NPYLR7 receptor, primary screen, cell-based, Aedes aegypti, calcium fluorescence, mosquito biting behavior (AID 1259423);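 also: 0% = vehicle and 100% = reference agonist at the receptor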
# Conditions: HEK293T NPYLR7/Galpha15, GCaMP6s calcium fluorescence, at 10 µM, stronger effect = higher value
# [1] = measured here: Max-Min RFU normalised activation
Structure (SMILES),activation,activation [1]
CCCCN(C)C(=O)c1nn(Cc2ccc(S(=O)(=O)N(C)c3ccccc3)cc2)c2ccccc12,11.3% (inactive),10%
CNC(C)c1nc2ccccc2c(=O)n1-c1ccc(Br)cc1 (stereo not drawn),0.997% (inactive),9.08%
CC(C)CN(Cc1cc(NC(=O)c2cccc(F)c2)ccc1N(C)C1CCN(C)CC1)C(=O)c1ccccc1Cl,1.98% (inactive),1.76%
N#[N+]c1c[nH]c2ccccc2c1=O,-8.5% (inactive),-5.61%
